Screens: PubChem BioAssay, several laboratories
In the library only some 3.8% were active in any assay of this set; here they are far more common.
HSP90 inh: blocks HSP90-mediated luciferase refolding in reticulocyte lysate; 290,000 compounds, 0.91% hits; Rabbit reticulocyte lysate, luciferase refolding luminescence, 3 h; inhibition, % at 5.6 µM;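 active = inhibition above the screen-wide mean plus 3 SD, computed separately per campaign, cut at about 16% in these data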;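 note: 0% = DMSO wells and 100% = 60 µM geldanamycin wells; inhibitors lower the luminescence because luciferase stays unfolded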
p-CIP stab down: compounds decreasing mouse p/CIP protein stability; Q05BA5; F442A p/CIP-EGFP cells, EGFP fluorescence, 16 h; decrease of EGFP signal, % at 10 µM; 290,000 compounds, 0.01% hits;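 active = EGFP signal decrease of at least 30% at 10 µM or well 3 SD below plate mean, unless failing retest; inactive = the rest, including hits failing retest or dose response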
Target sequence (Q05BA5 1-1403): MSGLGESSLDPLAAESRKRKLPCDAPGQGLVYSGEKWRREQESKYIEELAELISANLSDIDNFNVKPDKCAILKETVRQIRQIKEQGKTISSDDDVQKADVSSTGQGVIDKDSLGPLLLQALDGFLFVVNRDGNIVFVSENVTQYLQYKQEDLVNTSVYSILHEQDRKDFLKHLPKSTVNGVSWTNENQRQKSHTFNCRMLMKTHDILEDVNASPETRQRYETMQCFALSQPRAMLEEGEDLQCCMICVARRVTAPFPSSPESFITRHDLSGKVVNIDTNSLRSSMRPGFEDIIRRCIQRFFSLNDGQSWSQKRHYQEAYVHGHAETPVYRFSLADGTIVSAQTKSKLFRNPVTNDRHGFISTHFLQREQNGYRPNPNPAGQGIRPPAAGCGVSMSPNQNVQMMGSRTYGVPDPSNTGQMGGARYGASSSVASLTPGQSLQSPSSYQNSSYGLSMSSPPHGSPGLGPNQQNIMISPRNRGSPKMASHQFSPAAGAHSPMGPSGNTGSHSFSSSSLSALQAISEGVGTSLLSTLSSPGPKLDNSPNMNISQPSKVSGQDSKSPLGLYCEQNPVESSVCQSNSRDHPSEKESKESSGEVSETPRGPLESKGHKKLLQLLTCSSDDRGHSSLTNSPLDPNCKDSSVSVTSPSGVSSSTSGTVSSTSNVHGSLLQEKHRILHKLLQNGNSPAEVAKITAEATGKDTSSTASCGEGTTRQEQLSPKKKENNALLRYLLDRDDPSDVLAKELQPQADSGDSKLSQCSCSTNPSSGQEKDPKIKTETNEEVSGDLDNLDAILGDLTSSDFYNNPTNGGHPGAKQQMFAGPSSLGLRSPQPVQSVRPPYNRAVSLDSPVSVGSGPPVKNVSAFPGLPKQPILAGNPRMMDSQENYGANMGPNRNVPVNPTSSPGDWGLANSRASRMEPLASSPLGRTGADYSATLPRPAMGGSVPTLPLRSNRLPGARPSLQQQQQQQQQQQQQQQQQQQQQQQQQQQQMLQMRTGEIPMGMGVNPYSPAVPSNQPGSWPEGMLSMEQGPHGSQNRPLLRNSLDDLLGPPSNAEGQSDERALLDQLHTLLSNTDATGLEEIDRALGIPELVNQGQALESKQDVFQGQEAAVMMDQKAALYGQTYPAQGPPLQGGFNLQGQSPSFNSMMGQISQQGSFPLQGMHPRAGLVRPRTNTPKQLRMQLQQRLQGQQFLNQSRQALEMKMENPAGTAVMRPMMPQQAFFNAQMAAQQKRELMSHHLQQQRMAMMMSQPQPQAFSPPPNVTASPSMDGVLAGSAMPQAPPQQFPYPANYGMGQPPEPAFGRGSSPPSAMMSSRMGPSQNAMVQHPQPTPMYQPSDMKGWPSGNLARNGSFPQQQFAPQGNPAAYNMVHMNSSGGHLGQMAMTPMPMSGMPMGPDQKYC
NALP1 yeast inh: blocks the NALP1 inflammasome reconstituted in yeast. S. cerevisiae NALP1/ASC/caspase-1 growth, X-gal OD620, 72 h. inhibition, % at 10 µM. 280,000 compounds, 0.61% hits. AID 2071; in the data active = inhibition mostly above about 24%, no sharp cut-off; inactive = mostly below about 32%
HSF1 activator: increases HSF-1 driven luciferase reporter signal | NIH3T3-HGL HSF-1 luciferase reporter, MG132, 8 h; 100% = twice DMSO control signal | activation, % at 9 µM | 300,000 compounds, 1.7% hits | AID 504408;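 active = mean replicate activation of at least 50% with a set share of replicates each reaching 50%; inconclusive = only one of those two conditions met; inactive = mean below 50% and too few replicates reaching it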;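 note: 0% = median of the neutral control wells and 100% = twice that signal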
HSF1 inhib: HSF1 inhibition; NIH3T3-HGL HSE-luciferase, MG132-induced, luminescence 8 h; hits give low values; activity change, negative = inhibition, % at 7.5 µM (by protocol); 300,000 compounds, 0.77% hits; AID 2098;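 active = more than half of replicate wells show activity change below -50%, luminescence cut by over half; inconclusive = some wells, but at most half, below -50%; inactive = no replicate well below -50%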;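 note: luciferase reports HSF-1 transcriptional activity via heat shock element; 0% = median of DMSO wells and -100% = zero luminescence signal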
Hsp70 act: switches on Hsp70 transcription | AID 1203 | activation, % at 10 µM | 200,000 compounds, 0.04% hits | HeLa Hsp70 promoter luciferase reporter, luminescence; scaled: vehicle 0, proteasome-inhibitor control 100%;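 active = activation above the mean across all tested compounds plus 3 SD, cutoff set per campaign, cut at about 5.5% in these data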;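 note: 100% = MG132 at 30 µM as the positive control and 0% = DMSO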
An asterisk follows results filed as active; u = inconclusive; x = no result shown.

SMILES | HSP90 inh | p-CIP stab down | NALP1 yeast inh | HSF1 activator | HSF1 inhib | Hsp70 act
Cc1nn(-c2ccccc2)c(Cl)c1/C=N/Nc1nc2ccccc2n1C | -4 | -1 | 17 | 63* | 29 | 0
O=c1o[nH]c(-c2ccccc2)c1-c1ccccc1 | x | x | x | -67 | -60* | x
CC(/C=C1\SC(=S)N(CCC(=O)Nc2nc(C)cs2)C1=O)=C\c1ccccc1 | 2 | 0 | x | 8 | 4 | x
COc1ccc2oc(=O)c(C(=O)Nc3cccc(C(C)=O)c3)cc2c1 | 0 | -8 | 10 | -7 | 3 | x
Cn1c(/C=C/c2ccc(Cl)cc2)nc2ccccc2c1=O | -4 | 0 | 7 | 46 | 33 | x
Cc1ccc(OCC(=O)Nc2ccccc2F)cc1 | x | x | x | 56* | 10 | x
CCOC(=O)CC(=O)CSCC(=O)Nc1ccc(C)cc1 | 1 | -7 | 16 | 86* | 40 | 0
O/N=C/c1cc(Br)ccc1OCc1ccc(F)cc1 | -2 | x | x | 42 | 32 | 0
CCOC(=O)c1c(NC(=O)c2nn(CC)cc2Br)c(C#N)nn1-c1ccccc1 | 3 | -3 | 4 | 52* | 24 | 0
Cn1nc(C(C)(C)C)cc1C(=O)NCc1ccc2c(c1)OCO2 | 1 | -15 | 15 | -2 | -8 | x
Cc1ccccc1CC(=O)NC1CCN(Cc2ccccc2)CC1 | 3 | -3 | 5 | -14 | -4 | x
COc1ccc(N=C2SC(C(=O)N3CCN(c4ccccc4)CC3)CC(=O)N2C)cc1 (stereo not drawn) | 3 | -2 | 9 | -82 | -77* | 0
NC(=NCCc1ccccc1)NS(=O)(=O)c1ccccc1F | -5 | 2 | 12 | -5 | -6 | x
O=S(=O)(c1ccc2c(c1)OCCCO2)N1CCNCC1 | 0 | 0 | 37 | -14 | -9 | 0
COc1ccc(NC(=O)C2CCN(c3ncnc4c3nc3n4CCCCC3)CC2)cc1Cl | 1 | 3 | 34 | -28 | -13 | x
Cc1c(N(C)S(=O)(=O)c2ccc(Cl)c(C(=O)N3CCC(C(N)=O)CC3)c2)c(=O)n(-c2ccccc2)n1C | x | x | x | -12 | -2 | x
O=C(CCn1c(=O)sc2ccccc21)NC1CCCCC1 | -5 | -1 | 25 | 1 | 7 | x
O=C(/C=C/c1ccc(O)cc1)c1ccccc1 | 2 | 5 | 15 | 84* | 40 | x
CCOC(=O)c1cccc(NC(=O)CCS(=O)(=O)c2cccs2)c1 | 1 | -6 | 15 | 34 | 15 | 0
COc1ccc(C(C(=O)NC2CCCC2)N(Cc2ccccc2)C(=O)c2snc(C(N)=O)c2N)cc1OC (stereo not drawn) | 0 | -6 | 23 | 52* | 18 | x
OCc1ccc(O)c2ncccc12 | -3 | -2 | 8 | -58 | -54* | 0
Cc1cccc(NC(=O)/C(C#N)=C/c2ccccc2Cl)n1 | -2 | 1 | 21 | -13 | 1 | x
CC(=O)c1c(C)[nH]c(C(=O)CSc2nnc(CN3CCCCCC3=O)n2-c2ccccn2)c1C | -2 | 5 | 42* | x | x | 0
Clc1ccc2c(c1)C(N1CCNCC1)Cc1ccccc1S2 (stereo not drawn) | 0 | -11 | 8 | -26 | 2 | 0
Cc1ccc(C2N(c3ccc(F)cc3)C(=O)C3CCCN32)cc1 (stereo not drawn) | 0 | -11 | 44* | 15 | 9 | 0
SMILES | HSP90 inh | p-CIP stab down | NALP1 yeast inh | HSF1 activator | HSF1 inhib | Hsp70 act
CCCCC(=O)OCC(=O)c1[nH]c(C)c(C(=O)OCC)c1C | 3 | 2 | -2 | 76* | 37 | -1
O=C(Nc1cc(Cl)ccc1O)C1CC(c2ccccc2Cl)=NO1 (stereo not drawn) | -1 | -6 | 15 | 4 | 9 | x
CCOC(=O)c1c(NC(=O)CSc2nnc(-c3c[nH]c4ccccc34)n2C)sc2c1CCCC2 | 0 | -6 | 36 | -65 | -56* | 0
CC(=O)N/N=C(/C)c1ccc(NC(=O)c2csc(C)c2C)cc1 | 1 | 0 | 8 | 71* | 43 | x
CCc1c(O)nc(SCC(=O)Nc2ccc(Br)cc2)n(-c2ccc(C)cc2)c1=O | -1 | -4 | 35* | 11 | 9 | x
COc1ccc(C)cc1-n1c(SCC(=O)Nc2cccc(C(=O)O)c2)nc2ccccc2c1=O | 1 | -6 | 7 | 75* | 28 | x
Cc1ccc(NC(=O)CC2NCCNC2=O)cc1 (stereo not drawn) | -3 | -3 | 7 | -7 | 10 | 0
CNC(=O)Nc1ccc2snnc2c1 | 2 | -2 | 34* | -6 | -2 | 0
Cc1ccc2nc(-c3ccncc3)cc(-c3ccccc3)c2c1 | -3 | 1 | 34* | 13 | 8 | 2
COc1ccc(CN2CCC(C(=O)c3ccc(F)cc3)CC2)cc1 | -4 | -10 | 13 | -16 | -8 | x
CCCn1c(NCc2cccc(OC)c2O)nc2ccccc21 | -4 | 2 | -47 | 62* | 32 | 0
CCN(c1ccccc1)S(=O)(=O)c1ccc(Cl)c(NC(=O)Nc2ccc(Cl)cc2C#N)c1 | -8 | -2 | 27 | 21 | 18 | 0
CC(C)CN=c1cc(-c2ccccc2)oc2ccc(Cl)cc12 | -3 | 0 | 22 | 60* | 48 | 1
CCc1nnc(NC(=O)C2CCCN2C(=O)Nc2ccc(Cl)cc2)s1 (stereo not drawn) | -5 | 0 | 30 | 9 | -4 | x
C/C(=N/Nc1ncc(Br)cn1)c1ccc(Br)cc1 | -2 | -5 | 14 | 8 | 9 | x
COc1ccccc1NC(=O)CSc1n[nH]c(Cc2ccccc2)n1 | -3 | -1 | -5 | 3 | -1 | x
Cc1cccc(NC(=O)c2ccc3[nH]c(=O)c(=O)[nH]c3c2)n1 | -5 | 3 | 8 | -3 | -2 | x
O=C(CCc1nc2ccccc2c(=O)[nH]1)NCc1ccccn1 | 0 | 16 | -2 | 9 | 1 | 0
Cc1cc(C)c(OCCCCn2cnc3ccccc3c2=O)c(C)c1 | 1 | -17 | 16 | 56* | 23 | 0
C#CCNC(=O)C1=C[C@H](c2csc3ccccc23)C[C@H](OCCCCO)O1 | -1 | -6 | -12 | 3 | 0 | 0
Cc1cccc(-n2ncc3c(NCc4cccs4)ncnc32)c1 | -5 | -7 | 2 | 21 | 14 | 0
O=C(/C=C/c1ccco1)NC(=S)Nc1cc(-c2nc3ccccc3s2)ccc1Cl | -1 | -5 | 26 | x | x | 0
CCNC(=O)[C@@H]1CCCN1C(=O)[C@H](CCCN=C(N)N)NC(=O)[C@H](CC(C)C)NC(=O)[C@@H](CC(C)C)NC(=O)[C@H](Cc1ccc(O)cc1)NC(=O)[C@H](CO)NC(=O)[C@H](Cc1c[nH]c2ccccc12)NC(=O)[C@H](Cc1cnc[nH]1)NC(=O)[C@@H]1CCC(=O)N1 | x | x | x | -10 | -3 | x
COc1ccccc1CN1CCN(Cc2nc(-c3cccs3)no2)CC1 | -4 | -5 | 22* | 21 | 7 | 0
O=C(N/N=C/c1ccccc1F)NC12CC3CC(CC(C3)C1)C2 | 1 | 3 | 18 | 87* | 49 | x
O=C(CSc1nnc(-c2ccc(F)cc2)c2ccccc12)Nc1ccccc1 | 4 | -10 | 25 | 83* | 54 | 0
COc1cccc(C(=O)NC2CCCC2)c1 | -4 | 1 | -6 | 70* | 25 | 0
c1ccc(-c2nnc(OCCN3CCOCC3)c3ccccc23)cc1 | -1 | -4 | 42* | 3 | -5 | 0
